NOMO-1 viab = STK33 inhibitor candidate reducing NOMO-1 cell viability; NOMO-1 AML viability, CellTiter-Glo luminescence, 72 h; inhibition, % (no concentration beside the values); actives 7.5% (n = 37,000); AID 2330; in the data active = inhibition above about 80%
PD-1 reverse act = reversal of PD-1 mediated T-cell inhibition; primary human CD4 T cells, PD-L1 beads, CellTiter-Glo 96 h; 29,000 tested, under 10 active; activation, % (no concentration beside the values); call rule not given here;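 also: 0% = median vehicle wells and 100% = positive control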
Hedgehog inh = blocks Sonic Hedgehog signaling; actives 2.1% (n = 22,000); AID 2313; inhibition, % (concentration not given with the values); Shh-LIGHT2 Gli-luciferase reporter, 30 h;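 active = mean inhibition across valid replicates above about 65%, limit read from the data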;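 also: pathway switched on by Shh-conditioned medium diluted 1 in 25 in low serum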
MITF inhib = MITF inhibition. TRPM1 promoter luciferase, luminescence, 24 h. inhibition, % (concentration not given with the values). actives 0.28% (n = 37,000). AID 2240; in the data active = inhibition above about 85%;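 also: human melanocyte line stably carrying TRPM1 promoter luciferase reporter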
Numbers without * were called inactive; ! = a repeat was not active. Only some compounds are listed: those with a hit (about 8.1% of all), similar ones and a draw of the others.

Results for COc1ccc(S(=O)(=O)Nc2ccc3c(c2)C(=O)N([C@H](C)CO)C[C@H](C)[C@@H](CN(C)Cc2ccc(C(F)(F)F)cc2)OCCCC[C@@H](C)O3)cc1 ?
NOMO-1 viab: inconclusive; Hedgehog inh: 17; MITF inhib: 37

What do the screens show for `COc1ccc(CCNC(=S)Nc2ccncc2)cc1OC`?
NOMO-1 viab: 113*; PD-1 reverse act: -10; MITF inhib: 64

Results for O=C(COc1cccc(C(F)(F)F)c1)NCc1ccco1 ?
NOMO-1 viab: 43; PD-1 reverse act: -6; MITF inhib: 13

What do the screens show for `COc1cc(OC)c(NC(=O)CN(C)S(=O)(=O)c2ccc(Br)cc2)cc1Cl`?
NOMO-1 viab: 4; MITF inhib: -10

What do the screens show for `C[C@H]1CN([C@@H](C)CO)C(=O)c2cccc(NC(=O)C3CCCCC3)c2O[C@H]1CN(C)Cc1ccc(-c2ccccc2)cc1`?
NOMO-1 viab: 87*; PD-1 reverse act: 0; Hedgehog inh: 3; MITF inhib: -1

What do the screens show for `COc1ccccc1CC(=O)Nc1ccc(-c2noc(-c3ccc(OC)c(OC)c3)n2)cc1`?
NOMO-1 viab: 44; PD-1 reverse act: 0; MITF inhib: -26

How did C[C@@H]1CCCCO[C@@H](CN(C)S(=O)(=O)c2cccs2)[C@@H](C)CN([C@H](C)CO)C(=O)c2cc(NS(C)(=O)=O)ccc2O1 do in these assays?
NOMO-1 viab: 13; PD-1 reverse act: -1; Hedgehog inh: 67*; MITF inhib: -2

How did COc1ccc(S(=O)(=O)N(C)C[C@@H]2OCCCC[C@@H](C)Oc3ccc(NS(=O)(=O)c4ccc(Cl)cc4)cc3C(=O)N([C@H](C)CO)C[C@@H]2C)cc1 do in these assays?
NOMO-1 viab: 94*; Hedgehog inh: 14; MITF inhib: 48

Results for C[C@@H]1CN([C@@H](C)CO)C(=O)c2cccc(NC(=O)Nc3ccc(F)cc3)c2O[C@@H]1CN(C)Cc1ccc(C(F)(F)F)cc1 ?
NOMO-1 viab: 88*; PD-1 reverse act: -3; Hedgehog inh: 35; MITF inhib: 5

What do the screens show for `CC/C(=C(\c1ccccc1)c1ccc(OCCN(C)C)cc1)c1ccccc1`?
NOMO-1 viab: 96*!; PD-1 reverse act: 1; Hedgehog inh: 59; MITF inhib: -6

Results for C[C@@H]1CCCCO[C@H](CN(C)Cc2ccc(C(F)(F)F)cc2)[C@@H](C)CN([C@H](C)CO)C(=O)c2cc(NS(C)(=O)=O)ccc2O1 ?
NOMO-1 viab: 15; Hedgehog inh: -12; MITF inhib: 3

What do the screens show for `CCc1cccc(C(C)C)c1NS(=O)(=O)c1ccc(C)cc1`?
NOMO-1 viab: 43; PD-1 reverse act: -1; Hedgehog inh: 14; MITF inhib: 11

Results for C[C@H]1CN([C@@H](C)CO)C(=O)c2cc(NC(=O)Nc3ccc(C(F)(F)F)cc3)ccc2O[C@@H]1CN(C)Cc1ccc(Oc2ccccc2)cc1 ?
NOMO-1 viab: 48; PD-1 reverse act: 1; MITF inhib: -2

How did Cc1ccc(S(=O)(=O)N(C)C[C@@H]2Oc3c(NC(=O)C4CCCCC4)cccc3C(=O)N([C@@H](C)CO)C[C@@H]2C)cc1 do in these assays?
NOMO-1 viab: 8; PD-1 reverse act: -1; Hedgehog inh: 104*; MITF inhib: 7

Results for C[C@@H]1CN([C@H](C)CO)C(=O)Cc2cc(NC(=O)NC3CCCCC3)ccc2O[C@H]1CN(C)Cc1ccc(C(F)(F)F)cc1 ?
NOMO-1 viab: 93*; Hedgehog inh: 22; MITF inhib: 20

How did CCc1ccc(N2C(N)=C(C#N)C(c3cccc(Cl)c3)c3c(C)noc32)cc1 (stereo not given) do in these assays?
NOMO-1 viab: -11; PD-1 reverse act: 1; Hedgehog inh: 7; MITF inhib: 1

What do the screens show for `COc1ccc(S(=O)(=O)Nc2ccc3c(c2)C(=O)N([C@H](C)CO)C[C@@H](C)[C@@H](CN(C)Cc2ccc(Cl)c(Cl)c2)O3)cc1`?
NOMO-1 viab: 116*; PD-1 reverse act: -2; Hedgehog inh: 78*; MITF inhib: 27

What do the screens show for `COc1cc2c3cc1Oc1c(OC)c(OC)cc4c1[C@@H](Cc1ccc(OC(=O)c5ccc([N+](=O)[O-])cc5)c(c1)Oc1ccc(cc1)C[C@@H]3N(C)CC2)N(C)CC4`?
NOMO-1 viab: 98*; PD-1 reverse act: -1; Hedgehog inh: -27; MITF inhib: -2

Results for Cc1cc(O)c2c(c1)C(=O)C13C(C2=O)C(=O)C2C(O)C1C1C(O)C3C(=O)C3C(=O)c4c(O)cc(C)cc4C(=O)C321 (stereo not given) ?
NOMO-1 viab: 110*; PD-1 reverse act: -1; Hedgehog inh: -29; MITF inhib: 72

How did C[C@@H]1CN([C@@H](C)CO)C(=O)c2cc(NS(=O)(=O)c3ccc(F)cc3)ccc2O[C@H]1CN(C)Cc1ccc(C(=O)Nc2ccccc2N)cc1 do in these assays?
NOMO-1 viab: inconclusive; PD-1 reverse act: 0; MITF inhib: 2
